GALR2 ag: agonists of human galanin receptor 2 (GALR2). O43603. GALR2-expressing cells, agonist activation read-out. activation, % (no concentration beside the values). 0.48% of 140,000 active. AID 803; in the data active = activation above about 5%, passing the limit was not always enough;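 note: 0% = vehicle buffer wells and 100% = reference agonist at full effect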
S1P2 blocker: blocks the human S1P2 receptor; cell-based S1P2 antagonist assay, inhibition at 5 uM; O95136; AID 736; 0.21% of 97,000 active; inhibition, % at 5 µM; in the data active = inhibition above about 45%;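 note: CRE beta-lactamase reporter cells expressing human S1P2 stimulated with S1P; 0% = agonist at EC80 alone and 100% = agonist plus reference antagonist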
Target sequence (O95136 whole entry, looked up): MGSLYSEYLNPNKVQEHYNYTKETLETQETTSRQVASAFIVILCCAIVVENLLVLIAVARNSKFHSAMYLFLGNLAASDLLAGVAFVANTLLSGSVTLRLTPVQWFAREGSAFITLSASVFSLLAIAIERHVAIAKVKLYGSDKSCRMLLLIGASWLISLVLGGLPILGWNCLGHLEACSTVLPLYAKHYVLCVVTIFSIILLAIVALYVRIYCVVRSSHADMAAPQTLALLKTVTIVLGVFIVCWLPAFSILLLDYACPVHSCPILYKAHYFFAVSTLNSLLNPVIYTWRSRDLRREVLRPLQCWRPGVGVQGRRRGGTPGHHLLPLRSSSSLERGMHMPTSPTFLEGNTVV
GALR2 antag: blocks the human galanin receptor 2; AID 828; 0.39% of 140,000 active; inhibition, % at 4 µM; GALR2-expressing cells, antagonist mode; in the data active = inhibition above about 27%;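 note: cells stimulated with galanin 1-16 at roughly its EC80; 0% = agonist challenge control and 100% = basal control without agonist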
S1P2 agonist: activates the human S1P2 receptor | O95136 | S1P2-expressing cell line, agonist reporter read-out | activation, % at 4.5 µM | 0.46% of 97,000 active | AID 729; in the data active = activation above about 16%;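 note: 0% = vehicle low control and 100% = maximal reference agonist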
GALR2 agon conf: GALR2 (human) agonism confirmed; activation, % at 5.6 µM; GALR2-expressing cells, agonist activation; shares compounds with GALR2 ag; 10% of 460 active; AID 864; in the data active = activation above about 8.4%;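 note: 0% = buffer-only vehicle wells and 100% = full reference agonist response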
BLA act counter: counter-screen for GALR2 agonists: beta-lactamase reporter activators; shares compounds with GALR2 ag; activation, % at 5.6 µM; AID 865; 10% of 460 active; CHO NFAT-bla reporter, beta-lactamase FRET activation;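 active = activation above the screen-wide mean activation plus 3 SD, cut at about 8% in these data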;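 note: 0% = DMSO with PBS wells and 100% = thapsigargin positive control wells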
Numbers without * were called inactive; . = not tested or not shown. This is a sample that favours compounds with a hit; in the whole collection about 1.2% have one here.

SMILES	GALR2 ag	S1P2 blocker	GALR2 antag	S1P2 agonist	GALR2 agon conf	BLA act counter
Cc1nc2ccccc2n1CCc1nc2c3ccccc3nc(SCC#N)n2n1	3	-1	0	39*	.	.
CCOc1ccc(Cn2c3ccc(OC)cc3c3nc4ccccc4nc32)cc1	-2	.	7	.	.	.
COc1ccc(-n2nc(C(=O)c3cccs3)cc(-c3nc4ccccc4[nH]3)c2=N)cc1	-1	-45	7	22*	.	.
CC(C)C(NC(=O)/C=C/c1cccc([N+](=O)[O-])c1)C(C)C	-2	.	4	.	.	.
COCCNC(=O)c1c(N)n(-c2cccc(C)c2)c2nc3ccccc3nc12	4	-12	3	10	.	.
O=C(CSc1nc2ccccc2c(=O)n1NC(=O)Cc1ccccc1)NCc1ccccc1Cl	0	-1	4	-7	.	.
C/C=C(/C)C(=O)OC1c2c(ccc3ccc(=O)oc23)OC(C)(C)C1OC(C)=O (centres undefined)	0	-5	-2	20*	.	.
COc1nc(C)nc(NC(=O)NS(=O)(=O)c2ccc(C)cc2)n1	-1	2	1	26*	.	.
Cc1ccc(C)c(OCCCCn2ccnc2)c1	11	-17	-8	-3	0	2
COc1ccc(NC(=O)CCCc2c[nH]c3ccccc23)cc1OC	-1	.	-2	.	.	.
O=C(NC1CCCCC1)C(c1cc2c(cc1[N+](=O)[O-])OCO2)N1CCCCC1 (centres undefined)	-1	.	5	.	.	.
COc1ccc(C2(CNC(=O)c3cccc([N+](=O)[O-])c3)CCOCC2)cc1	-1	.	-3	.	.	.
Cc1n[nH]c(C)c1N1C(=O)c2cccc3c(N4CCCCCC4)ccc(c23)C1=O	1	33	18	-10	.	.
Cc1ccc(Nc2nc(N/N=C/c3c[nH]c4ccccc34)nc(N3CCOCC3)n2)cc1	-1	.	16	.	.	.
CC1OC2(OC1C)C(=O)Nc1ccccc12 (centres undefined)	24*	-10	-4	-4	-1	-3
Cc1cccc(C)c1OC(=O)CN(c1ccc(Cl)cc1)S(C)(=O)=O	-1	22	-1	-3	.	.
CCN(CC)c1ccc(NC(=O)COC(=O)/C=C/c2nc3ccccc3s2)cc1	0	.	-5	.	.	.
CC1(C)CC(=O)C2=C(C1)N(CCN1CCOCC1)C1=C(C(=O)CC(C)(C)C1)C2c1cccc(Cl)c1	9	-8	0	6	2	3
CCCc1nnc(NC(=O)C(CC)OC(=O)c2cc(C)nc3ccccc23)s1 (centres undefined)	-1	7	4	0	.	.
CC(=O)NNC(=O)CCC(=O)Nc1ccccc1	17*	-17	-1	-5	-1	-2
CCN(CC)S(=O)(=O)c1ccc(C)c(NC(=O)COc2ccc(Cl)cc2Br)c1	10*	.	-7	.	8	5
CCN(CC)c1ccc(/C=C/c2nc3ccccc3s2)cc1	17*	66*	26	13	5	6
COc1cc2c(cc1OC)C1=C(C#N)CCC(=NC(=O)c3ccc(Cl)cc3)N1CC2	1	-14	-15	55*	.	.
CCc1c(C)nc2ncnn2c1NCCc1ccc(OC)c(OC)c1	-2	7	5	-16	.	.
CC(C)CN(CC(C)C)c1nc(N)c(C#N)c(CC#N)c1C#N	6.3*	-28	-3	-3	.	.
SMILES	GALR2 ag	S1P2 blocker	GALR2 antag	S1P2 agonist	GALR2 agon conf	BLA act counter
COc1ccccc1NC(=O)c1cc2ccc(O)cc2o/c1=N\O	1	-2	0	-2	.	.
CCOC(=O)c1cc2c(=O)n3ccccc3nc2n(CCOC)c1=NC(=O)c1ccncc1	7.5*	-15	-11	19*	.	.
CCN(CC)c1ccc(-c2nn3c(-c4n[nH]c5c4CCC5)nnc3s2)cc1	6.3*	3	4	-1	.	.
CCCCNC(=S)NNC(=O)C12CC3CC(CC(C3)C1)C2	-1	-4	-3	-1	.	.
CC(=O)Nc1ccc(Nc2ncnc3c2cnn3-c2cccc(C)c2)cc1	-1	-7	3	-7	.	.
CCOCCn1c(=NC(=O)/C=C/c2ccccc2Cl)sc2cc(NC(C)=O)ccc21	3	.	10	.	.	.
Cc1cccc(OCCSCc2nc3ccccc3[nH]2)c1	-2	8	2	-7	.	.
CNC1=C(N(C(C)=O)c2ccc(Br)cc2)C(=O)c2ccccc2C1=O	-1	.	1	.	.	.
COC(=O)NC1CCC(NC(=O)OC)CC1 (centres undefined)	0	.	-13	.	.	.

Compound activity as filed in PubChem.
